Tests used:
Assay in all cases: DAPPL (digital affinity profiling via proximity ligation, sequencing); 10 mM Tris-HCl pH 7.5, 50 mM NaCl, 1 mM DTT, 4% glycerol, room temperature, 30 min; GST-TFs on glutathione beads, 16-mer random dsDNA library, 0.1% formaldehyde crosslink after washing; high values mean tight binding
FLI1 = biological target: T1, FLI1 (Homo sapiens, UniProt Q01543 1-452); conditions: protein: recombinant; tags: N-terminal GST; dsDNA, one strand shown
T1 sequence: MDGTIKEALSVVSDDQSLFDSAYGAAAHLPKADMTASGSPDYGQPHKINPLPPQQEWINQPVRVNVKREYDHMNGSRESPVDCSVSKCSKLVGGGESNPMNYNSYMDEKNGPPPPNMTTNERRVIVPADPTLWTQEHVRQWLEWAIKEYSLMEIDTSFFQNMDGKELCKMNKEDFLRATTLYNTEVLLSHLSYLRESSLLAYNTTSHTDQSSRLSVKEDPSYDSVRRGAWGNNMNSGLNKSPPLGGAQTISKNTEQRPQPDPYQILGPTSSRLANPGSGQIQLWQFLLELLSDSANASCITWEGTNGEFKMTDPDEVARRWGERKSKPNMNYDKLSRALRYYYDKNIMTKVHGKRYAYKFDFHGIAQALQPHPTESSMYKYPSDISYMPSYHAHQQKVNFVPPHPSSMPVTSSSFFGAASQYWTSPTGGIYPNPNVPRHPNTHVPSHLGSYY
Summary of the method: (§1)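 Pools were built from human transcription factors expressed in yeast as GST fusions, captured on glutathione beads and DNA-barcoded, along with a tag-only sample. Incubation with 200 nmole of a 16-mer random double-stranded DNA library lasted 30 min at room temperature in Tris/NaCl/DTT/glycerol buffer, and was followed by washing, 0.1% formaldehyde crosslinking, proximity ligation, PCR amplification and Illumina NextSeq500 sequencing. Binding signal is the quotient of each hexamer's read frequency for a factor and its frequency for the tag-only sample.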

ELK1 = biological target: T2, ELK1 (Homo sapiens, UniProt P19419 1-428); conditions: protein: recombinant; tags: N-terminal GST; dsDNA, one strand shown
T2 sequence: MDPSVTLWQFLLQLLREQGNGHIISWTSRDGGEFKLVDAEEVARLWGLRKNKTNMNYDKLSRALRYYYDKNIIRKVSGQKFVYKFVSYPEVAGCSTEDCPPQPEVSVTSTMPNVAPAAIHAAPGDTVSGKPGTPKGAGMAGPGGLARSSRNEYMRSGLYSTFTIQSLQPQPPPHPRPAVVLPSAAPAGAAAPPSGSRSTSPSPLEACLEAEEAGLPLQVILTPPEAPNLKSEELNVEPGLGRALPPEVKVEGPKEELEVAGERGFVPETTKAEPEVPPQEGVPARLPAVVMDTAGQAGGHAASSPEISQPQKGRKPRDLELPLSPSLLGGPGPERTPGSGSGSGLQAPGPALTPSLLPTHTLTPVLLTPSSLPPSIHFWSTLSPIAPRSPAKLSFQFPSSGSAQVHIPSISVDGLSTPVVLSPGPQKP
Summary of the method: as §1

GABPA = biological target: T3, GABPA (Homo sapiens, UniProt Q06546 1-454); conditions: protein: recombinant; tags: N-terminal GST; dsDNA, one strand shown
T3 sequence: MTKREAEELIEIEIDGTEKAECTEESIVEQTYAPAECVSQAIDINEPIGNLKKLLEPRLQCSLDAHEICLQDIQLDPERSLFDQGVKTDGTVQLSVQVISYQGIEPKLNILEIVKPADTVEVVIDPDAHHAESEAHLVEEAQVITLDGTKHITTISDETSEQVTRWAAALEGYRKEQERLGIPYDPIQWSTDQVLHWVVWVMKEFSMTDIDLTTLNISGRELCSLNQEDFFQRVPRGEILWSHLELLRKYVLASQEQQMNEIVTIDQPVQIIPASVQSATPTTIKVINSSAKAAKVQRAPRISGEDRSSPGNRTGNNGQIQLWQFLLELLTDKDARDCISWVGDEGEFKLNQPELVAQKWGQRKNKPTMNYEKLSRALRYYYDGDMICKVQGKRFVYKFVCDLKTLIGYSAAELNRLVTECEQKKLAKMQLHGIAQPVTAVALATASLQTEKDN
Summary of the method: as §1

ERG = biological target: T4, ERG (Homo sapiens, UniProt P11308 1-479); conditions: protein: recombinant; tags: N-terminal GST; dsDNA, one strand shown
T4 sequence: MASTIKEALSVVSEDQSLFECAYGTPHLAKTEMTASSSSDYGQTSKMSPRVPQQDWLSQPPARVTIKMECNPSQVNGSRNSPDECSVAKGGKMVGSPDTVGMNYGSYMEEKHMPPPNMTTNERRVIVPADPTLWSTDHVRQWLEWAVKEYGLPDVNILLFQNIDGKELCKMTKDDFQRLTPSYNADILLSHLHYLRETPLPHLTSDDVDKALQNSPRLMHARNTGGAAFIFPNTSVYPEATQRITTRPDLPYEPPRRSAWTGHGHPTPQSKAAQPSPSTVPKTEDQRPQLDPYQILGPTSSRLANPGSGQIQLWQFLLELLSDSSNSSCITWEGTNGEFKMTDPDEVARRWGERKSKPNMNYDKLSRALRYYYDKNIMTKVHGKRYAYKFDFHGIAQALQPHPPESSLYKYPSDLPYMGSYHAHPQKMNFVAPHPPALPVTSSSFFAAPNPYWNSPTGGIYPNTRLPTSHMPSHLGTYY
Summary of the method: as §1

ELF1 = ELF1 (Homo sapiens, UniProt P32519 1-619); conditions: protein: recombinant; tags: N-terminal GST; dsDNA, one strand shown
Summary of the method: as §1

EHF = biological target: T5, EHF (Homo sapiens, UniProt Q9NZC4 1-300); conditions: protein: recombinant; tags: N-terminal GST; dsDNA, one strand shown
T5 sequence: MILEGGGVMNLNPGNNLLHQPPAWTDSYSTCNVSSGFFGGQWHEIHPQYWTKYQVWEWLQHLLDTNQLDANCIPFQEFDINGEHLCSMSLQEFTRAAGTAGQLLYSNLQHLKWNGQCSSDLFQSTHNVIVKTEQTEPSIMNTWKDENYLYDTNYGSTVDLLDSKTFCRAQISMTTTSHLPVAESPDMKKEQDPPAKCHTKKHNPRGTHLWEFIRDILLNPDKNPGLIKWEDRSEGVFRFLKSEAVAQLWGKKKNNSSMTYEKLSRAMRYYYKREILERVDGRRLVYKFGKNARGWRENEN
Summary of the method: as §1

SPI1 = SPI1 (Homo sapiens, UniProt P17947 1-270); conditions: protein: recombinant; tags: N-terminal GST; dsDNA, one strand shown
Summary of the method: as §1

SPIB = SPIB (Homo sapiens, UniProt Q01892 1-262); conditions: protein: recombinant; tags: N-terminal GST; dsDNA, one strand shown
Summary of the method: as §1

ELK3 = biological target: T6, ELK3 (Homo sapiens, UniProt P41970 1-407); conditions: protein: recombinant; tags: N-terminal GST; dsDNA, one strand shown
T6 sequence: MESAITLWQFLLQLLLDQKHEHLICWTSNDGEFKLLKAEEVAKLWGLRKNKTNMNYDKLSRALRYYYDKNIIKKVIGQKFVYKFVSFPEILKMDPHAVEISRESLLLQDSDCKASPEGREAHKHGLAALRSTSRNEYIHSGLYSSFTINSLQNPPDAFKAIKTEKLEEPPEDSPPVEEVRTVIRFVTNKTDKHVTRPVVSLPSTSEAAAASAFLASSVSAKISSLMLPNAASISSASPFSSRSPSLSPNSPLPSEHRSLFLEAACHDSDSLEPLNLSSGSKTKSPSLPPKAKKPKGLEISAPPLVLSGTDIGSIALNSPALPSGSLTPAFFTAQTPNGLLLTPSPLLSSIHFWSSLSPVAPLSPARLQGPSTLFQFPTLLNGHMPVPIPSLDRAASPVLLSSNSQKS
Summary of the method: as §1

FEV = biological target: T7, FEV (Homo sapiens, UniProt Q99581 1-238); conditions: protein: recombinant; tags: N-terminal GST; dsDNA, one strand shown
T7 sequence: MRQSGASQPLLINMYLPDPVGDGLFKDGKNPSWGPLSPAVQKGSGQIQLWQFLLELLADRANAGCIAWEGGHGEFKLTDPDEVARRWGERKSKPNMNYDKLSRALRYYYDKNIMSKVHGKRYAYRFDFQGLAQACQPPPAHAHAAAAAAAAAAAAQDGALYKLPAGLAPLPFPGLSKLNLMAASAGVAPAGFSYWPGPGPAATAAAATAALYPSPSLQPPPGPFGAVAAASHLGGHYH
Summary of the method: as §1

ETV5 = ETV5 (Homo sapiens, UniProt P41161 1-510); conditions: protein: recombinant; tags: N-terminal GST; dsDNA, one strand shown
Summary of the method: as §1

HSF1 = HSF1 (Homo sapiens, UniProt Q00613 1-529); conditions: protein: recombinant; tags: N-terminal GST; chain copies: 3; dsDNA, one strand shown
Summary of the method: as §1

SPIC = biological target: T8, SPIC (Homo sapiens, UniProt Q8N5J4 1-248); conditions: protein: recombinant; tags: N-terminal GST; dsDNA, one strand shown
T8 sequence: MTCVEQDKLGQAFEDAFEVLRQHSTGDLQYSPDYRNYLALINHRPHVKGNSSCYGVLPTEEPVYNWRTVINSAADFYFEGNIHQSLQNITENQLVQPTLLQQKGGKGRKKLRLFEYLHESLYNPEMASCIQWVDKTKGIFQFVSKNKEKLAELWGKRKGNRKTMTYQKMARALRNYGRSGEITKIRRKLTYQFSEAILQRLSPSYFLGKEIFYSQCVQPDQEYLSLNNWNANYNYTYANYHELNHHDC
Summary of the method: as §1

ELF4 = ELF4 (Homo sapiens, UniProt Q99607 1-663); conditions: protein: recombinant; tags: N-terminal GST; dsDNA, one strand shown
Summary of the method: as §1

ELK4 = biological target: T9, ELK4 (Homo sapiens, UniProt P28324-2 1-405); conditions: protein: recombinant; tags: N-terminal GST; dsDNA, one strand shown
T9 sequence: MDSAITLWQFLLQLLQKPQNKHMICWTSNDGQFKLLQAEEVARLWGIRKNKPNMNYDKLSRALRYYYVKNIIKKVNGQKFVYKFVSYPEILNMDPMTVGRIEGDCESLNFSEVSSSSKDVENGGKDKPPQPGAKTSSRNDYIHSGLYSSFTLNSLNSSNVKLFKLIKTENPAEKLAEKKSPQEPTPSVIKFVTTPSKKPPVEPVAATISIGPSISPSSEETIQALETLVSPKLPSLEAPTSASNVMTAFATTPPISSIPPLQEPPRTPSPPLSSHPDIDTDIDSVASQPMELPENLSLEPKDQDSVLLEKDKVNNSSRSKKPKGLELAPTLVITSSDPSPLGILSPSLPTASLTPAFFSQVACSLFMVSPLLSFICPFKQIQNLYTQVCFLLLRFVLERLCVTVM
Summary of the method: as §1

ETV2 = biological target: T10, ETV2 (Homo sapiens, UniProt O00321 1-342); conditions: protein: recombinant; tags: N-terminal GST; dsDNA, one strand shown
T10 sequence: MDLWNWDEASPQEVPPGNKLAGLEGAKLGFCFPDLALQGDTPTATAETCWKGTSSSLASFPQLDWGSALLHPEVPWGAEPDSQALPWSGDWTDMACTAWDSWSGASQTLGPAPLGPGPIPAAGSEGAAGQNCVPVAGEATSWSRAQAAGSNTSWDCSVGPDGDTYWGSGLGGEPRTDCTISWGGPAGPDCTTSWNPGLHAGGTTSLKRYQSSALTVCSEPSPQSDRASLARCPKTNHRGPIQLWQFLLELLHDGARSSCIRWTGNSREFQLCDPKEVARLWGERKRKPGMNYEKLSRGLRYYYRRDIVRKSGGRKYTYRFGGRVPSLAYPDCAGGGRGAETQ
Summary of the method: as §1

ELF3 = biological target: T11, ELF3 (Homo sapiens, UniProt P78545 1-371); conditions: protein: recombinant; tags: N-terminal GST; dsDNA, one strand shown
T11 sequence: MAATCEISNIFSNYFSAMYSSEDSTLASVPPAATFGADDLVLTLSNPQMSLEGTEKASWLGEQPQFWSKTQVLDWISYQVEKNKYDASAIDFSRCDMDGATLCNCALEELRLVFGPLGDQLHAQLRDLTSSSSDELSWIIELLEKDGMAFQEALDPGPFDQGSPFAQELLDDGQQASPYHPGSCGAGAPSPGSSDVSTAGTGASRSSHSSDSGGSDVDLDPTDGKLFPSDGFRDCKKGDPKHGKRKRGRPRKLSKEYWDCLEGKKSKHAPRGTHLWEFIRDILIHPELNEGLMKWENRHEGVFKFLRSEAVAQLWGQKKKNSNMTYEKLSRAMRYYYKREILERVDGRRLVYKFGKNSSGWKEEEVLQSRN
Summary of the method: as §1

CRX = CRX (Homo sapiens, UniProt O43186 1-299); conditions: protein: recombinant; tags: N-terminal GST; dsDNA, one strand shown
Summary of the method: as §1

ETV1 = ETV1 (Homo sapiens, UniProt P50549 1-477); conditions: protein: recombinant; tags: N-terminal GST; dsDNA, one strand shown
Summary of the method: as §1

Sequence of ELF4 (Q99607 whole entry): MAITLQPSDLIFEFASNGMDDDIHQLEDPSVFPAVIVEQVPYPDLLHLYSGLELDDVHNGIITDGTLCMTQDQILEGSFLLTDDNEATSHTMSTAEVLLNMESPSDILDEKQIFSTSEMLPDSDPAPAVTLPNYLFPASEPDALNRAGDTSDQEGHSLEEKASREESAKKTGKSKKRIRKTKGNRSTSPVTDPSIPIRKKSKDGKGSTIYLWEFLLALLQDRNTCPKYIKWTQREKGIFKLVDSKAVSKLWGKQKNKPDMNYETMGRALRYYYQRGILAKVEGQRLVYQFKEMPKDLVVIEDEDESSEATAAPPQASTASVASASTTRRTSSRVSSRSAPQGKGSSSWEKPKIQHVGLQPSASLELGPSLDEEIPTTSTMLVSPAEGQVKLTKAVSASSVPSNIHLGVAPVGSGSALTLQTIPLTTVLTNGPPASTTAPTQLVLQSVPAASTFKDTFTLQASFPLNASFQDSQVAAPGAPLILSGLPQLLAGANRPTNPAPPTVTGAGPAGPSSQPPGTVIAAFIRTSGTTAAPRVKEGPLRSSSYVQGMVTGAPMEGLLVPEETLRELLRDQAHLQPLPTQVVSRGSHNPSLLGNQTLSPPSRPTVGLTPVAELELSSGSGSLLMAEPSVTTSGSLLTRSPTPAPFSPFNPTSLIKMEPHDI
Sequence of ETV1 (P50549 whole entry): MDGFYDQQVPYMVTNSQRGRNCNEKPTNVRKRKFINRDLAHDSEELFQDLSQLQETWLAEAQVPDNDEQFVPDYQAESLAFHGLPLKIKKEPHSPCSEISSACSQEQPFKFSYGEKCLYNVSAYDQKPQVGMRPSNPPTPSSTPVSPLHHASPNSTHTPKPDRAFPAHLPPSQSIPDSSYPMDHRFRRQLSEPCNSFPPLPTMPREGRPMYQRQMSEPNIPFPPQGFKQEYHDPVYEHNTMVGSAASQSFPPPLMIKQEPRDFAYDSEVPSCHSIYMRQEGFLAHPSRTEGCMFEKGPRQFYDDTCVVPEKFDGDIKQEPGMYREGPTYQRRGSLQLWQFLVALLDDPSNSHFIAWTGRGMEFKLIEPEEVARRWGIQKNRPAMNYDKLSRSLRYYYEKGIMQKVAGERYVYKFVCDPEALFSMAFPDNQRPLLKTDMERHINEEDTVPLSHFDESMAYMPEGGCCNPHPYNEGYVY
Sequence of SPIB (Q01892 whole entry): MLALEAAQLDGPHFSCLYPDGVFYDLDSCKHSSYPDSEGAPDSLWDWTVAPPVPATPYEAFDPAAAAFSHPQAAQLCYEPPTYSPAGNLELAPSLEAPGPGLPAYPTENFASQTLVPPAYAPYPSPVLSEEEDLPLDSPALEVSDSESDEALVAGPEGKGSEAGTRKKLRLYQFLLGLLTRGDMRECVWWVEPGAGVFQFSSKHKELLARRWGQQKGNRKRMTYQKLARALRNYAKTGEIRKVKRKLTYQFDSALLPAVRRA
Sequence of ELF1 (P32519 whole entry): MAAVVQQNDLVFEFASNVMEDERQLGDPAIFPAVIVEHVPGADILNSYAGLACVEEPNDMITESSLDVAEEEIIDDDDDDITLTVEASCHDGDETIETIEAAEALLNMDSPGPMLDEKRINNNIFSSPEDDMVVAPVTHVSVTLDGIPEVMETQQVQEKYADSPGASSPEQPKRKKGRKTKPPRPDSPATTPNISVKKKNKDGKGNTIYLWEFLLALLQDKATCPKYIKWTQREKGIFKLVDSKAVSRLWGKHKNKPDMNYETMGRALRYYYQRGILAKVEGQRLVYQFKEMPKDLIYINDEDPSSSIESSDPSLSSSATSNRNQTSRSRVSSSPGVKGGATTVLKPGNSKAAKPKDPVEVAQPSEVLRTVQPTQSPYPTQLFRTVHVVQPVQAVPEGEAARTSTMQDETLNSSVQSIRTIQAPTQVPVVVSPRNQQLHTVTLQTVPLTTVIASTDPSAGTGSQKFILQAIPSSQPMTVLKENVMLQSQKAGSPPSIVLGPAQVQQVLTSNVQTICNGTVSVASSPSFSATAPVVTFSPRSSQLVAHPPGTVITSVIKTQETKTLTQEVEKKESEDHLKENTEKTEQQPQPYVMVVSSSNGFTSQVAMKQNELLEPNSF
Sequence of ETV5 (P41161 whole entry): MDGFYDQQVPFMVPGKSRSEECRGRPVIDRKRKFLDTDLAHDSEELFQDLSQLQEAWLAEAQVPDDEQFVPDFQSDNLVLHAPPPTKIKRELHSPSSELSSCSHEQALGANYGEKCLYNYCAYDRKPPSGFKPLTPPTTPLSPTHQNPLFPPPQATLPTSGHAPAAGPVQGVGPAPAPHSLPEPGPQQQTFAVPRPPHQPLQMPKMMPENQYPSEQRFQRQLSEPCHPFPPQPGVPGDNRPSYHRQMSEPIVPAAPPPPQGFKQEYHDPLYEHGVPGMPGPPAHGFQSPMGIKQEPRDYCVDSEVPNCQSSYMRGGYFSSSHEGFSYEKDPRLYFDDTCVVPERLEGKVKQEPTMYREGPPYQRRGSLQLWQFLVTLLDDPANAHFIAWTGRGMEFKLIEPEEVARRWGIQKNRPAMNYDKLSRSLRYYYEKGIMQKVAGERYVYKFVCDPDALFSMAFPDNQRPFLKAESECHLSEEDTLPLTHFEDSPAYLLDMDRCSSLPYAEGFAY
Sequence of CRX (O43186 whole entry): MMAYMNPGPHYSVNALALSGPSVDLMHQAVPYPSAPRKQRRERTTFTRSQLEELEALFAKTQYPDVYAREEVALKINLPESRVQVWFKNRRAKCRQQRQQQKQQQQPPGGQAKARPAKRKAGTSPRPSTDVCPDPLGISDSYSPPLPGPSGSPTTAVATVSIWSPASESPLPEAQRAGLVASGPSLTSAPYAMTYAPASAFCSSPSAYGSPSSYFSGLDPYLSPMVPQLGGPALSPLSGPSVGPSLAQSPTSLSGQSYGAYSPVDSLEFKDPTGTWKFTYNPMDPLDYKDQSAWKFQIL
Sequence of HSF1 (Q00613 whole entry): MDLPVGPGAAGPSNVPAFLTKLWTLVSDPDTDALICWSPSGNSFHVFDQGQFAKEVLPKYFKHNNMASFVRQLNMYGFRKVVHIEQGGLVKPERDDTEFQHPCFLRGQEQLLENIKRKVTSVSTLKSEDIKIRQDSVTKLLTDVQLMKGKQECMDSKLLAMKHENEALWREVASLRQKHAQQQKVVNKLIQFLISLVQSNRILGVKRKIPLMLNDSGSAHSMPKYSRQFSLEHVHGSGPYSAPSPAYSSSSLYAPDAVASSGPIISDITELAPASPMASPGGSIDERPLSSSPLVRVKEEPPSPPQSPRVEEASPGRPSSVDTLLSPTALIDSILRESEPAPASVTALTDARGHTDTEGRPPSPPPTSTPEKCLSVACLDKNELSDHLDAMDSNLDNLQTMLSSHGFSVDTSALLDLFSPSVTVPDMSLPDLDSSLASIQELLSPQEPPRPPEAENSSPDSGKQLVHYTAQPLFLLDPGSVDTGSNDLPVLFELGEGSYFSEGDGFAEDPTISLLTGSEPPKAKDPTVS

## TTACCG
FLI1
  binding signal: 1.16 fold enrichment (6-mer frequency, TF over GST control)
ELK1
  binding signal: 1.16 fold enrichment (6-mer frequency, TF over GST control)
GABPA
  binding signal: 1.12 fold enrichment (6-mer frequency, TF over GST control)
ERG
  binding signal: 1.2 fold enrichment (6-mer frequency, TF over GST control)
ELF1
  binding signal: 1.11 fold enrichment (6-mer frequency, TF over GST control)
EHF
  binding signal: 1.24 fold enrichment (6-mer frequency, TF over GST control)
SPI1
  binding signal: 1.17 fold enrichment (6-mer frequency, TF over GST control)
SPIB
  binding signal: 1.15 fold enrichment (6-mer frequency, TF over GST control)
ELK3
  binding signal: 1.18 fold enrichment (6-mer frequency, TF over GST control)
FEV
  binding signal: 1.26 fold enrichment (6-mer frequency, TF over GST control)
ETV5
  binding signal: 1.23 fold enrichment (6-mer frequency, TF over GST control)
HSF1
  binding signal: 1.25 fold enrichment (6-mer frequency, TF over GST control)
SPIC
  binding signal: 1.16 fold enrichment (6-mer frequency, TF over GST control)
ELF4
  binding signal: 1.13 fold enrichment (6-mer frequency, TF over GST control)
ELK4
  binding signal: 1.16 fold enrichment (6-mer frequency, TF over GST control)
ETV2
  binding signal: 1.12 fold enrichment (6-mer frequency, TF over GST control)
ELF3
  binding signal: 1.2 fold enrichment (6-mer frequency, TF over GST control)
CRX
  binding signal: 1.74 fold enrichment (6-mer frequency, TF over GST control)
ETV1
  binding signal: 1.14 fold enrichment (6-mer frequency, TF over GST control)

From article PMC7862700, “An all-to-all approach to the identification of sequence-specific readers for epigenetic DNA modifications on cytosine”
